# D1 ag: agonists of human D1 dopamine receptor; HEK293 T-REx D1 cells, calcium flux, agonist mode; activation, % at 2 µM; 1% of 360,000 active; AID 504660; note: 0% is about no effect
#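 Inducible HEK293 T-REx D1 cells, force-coupled to calcium signalling, were plated at 4000 cells/well with tetracycline and held overnight at 30 C. After no-wash calcium dye loading, compound-evoked calcium rise over 180 s flagged agonists.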
# TRHR ag: agonists of human TRH receptor; 0.18% of 360,000 active; P34981; activation, % at 2 µM; TRHR cells, calcium flux fluo-8, FDSS agonist mode; note: 0% is about no effect
# Target sequence (P34981 whole entry, looked up): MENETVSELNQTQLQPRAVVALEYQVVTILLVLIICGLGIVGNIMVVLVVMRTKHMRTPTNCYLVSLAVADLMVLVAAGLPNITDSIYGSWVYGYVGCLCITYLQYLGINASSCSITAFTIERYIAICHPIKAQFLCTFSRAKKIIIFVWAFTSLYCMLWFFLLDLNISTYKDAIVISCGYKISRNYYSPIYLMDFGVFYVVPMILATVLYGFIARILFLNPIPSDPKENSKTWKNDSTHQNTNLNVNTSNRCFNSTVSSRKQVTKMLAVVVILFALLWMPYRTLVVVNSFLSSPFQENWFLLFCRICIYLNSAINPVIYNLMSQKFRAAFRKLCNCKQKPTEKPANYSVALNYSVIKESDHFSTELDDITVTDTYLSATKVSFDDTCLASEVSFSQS
#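 Steps: seed TRHR cells overnight; add fluo-8 no-wash Ca dye, RT 30 min–1.5 h; record 10 s baseline; pin-transfer compounds; monitor fluorescence 1 cycle/s for the agonist window. Calcium increases flag candidate agonists.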
# D1 antag: blocks dopamine activation of the human D1 receptor; HEK293 TREx D1 cells, calcium flux, dopamine EC80; hits give low values; 3.2% of 360,000 active; AID 504652; P21728; activity change, negative = inhibition, % at 10 µM; in the data active = activity change below about -30%; note: % is set by controls: 0 for no effect and ±100 for the full control effect
#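 Tetracycline-induced HEK293 Trex D1 cells, force-coupled to calcium, dye-loaded; compounds added and read 180 s, then EC80 dopamine added and calcium flux tracked kinetically another 180 s.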
# TRHR enhancer: allosteric enhancers of human TRH receptor | P34981 | TRHR cells, fluo-8 calcium fluorescence, EC20 TRH enhancement | enhancement, % at 2 µM | 0.66% of 360,000 active | AID 493056; in the data active = enhancement above about 30%; note: 0% is about no effect
#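 Enhancer read-out: after compound pinning and an initial kinetic agonist-mode read, an EC20 of TRH (10 nM final) was injected and fluo-8 calcium signal (Ex 480/Em 530) followed at 1 s/cycle for 100 cycles in TRHR-expressing cells.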
# D1 PAM: human D1 dopamine receptor positive modulation. HEK293 TREx D1 cells, calcium flux, dopamine EC20 potentiation. 0.036% of 360,000 active. potentiation, % at 10 µM. P21728. AID 504651; in the data active = potentiation above about 30%; note: 0% is about no effect
# * hit, by the source's call; . = not tested or not shown. An excerpt weighted towards active compounds, which were near 4.6% of everything screened. Cut-off read from the data, not from the text of the source, unless noted: active = activation above about 30%; inactive = the rest.
SMILES,D1 ag,TRHR ag,D1 antag,TRHR enhancer,D1 PAM
CN1CCN(S(=O)(=O)c2ccc(NC(=O)c3ccc(Br)s3)cc2)CC1,14.3,0.6,-45.6*,0.1,-16.3
CCOc1ccccc1/C=C/c1onc(C)c1S(=O)(=O)N1CCC(C(=O)N2CCCCC2)CC1,3.5,-0.5,6.8,-2.3,1.9
N/C(=N\OC(=O)c1ccccc1)c1cccnc1,2.7,0.5,-50.3*,-0.8,2.5
Cc1cc(NS(=O)(=O)c2ccc(NC(=O)COc3ccc(Br)cc3C)cc2)no1,1.2,-1.1,4.1,3.6,-1.1
CCOC(=O)C1CCN(Cc2ccc(O)c3ncccc23)CC1,0.4,-0.1,-42.1*,10.7,-1.0
CCN1CCN(CCCNC(=O)c2cc3c(s2)-c2ccccc2OC3)CC1,-0.1,-0.1,41.3,-5.8,-12.6
O=C(NCCc1ccccc1)C1CC(c2ccccc2O)=NO1 (configuration not stated),4.8,0.1,-26.1,3.1,3.5
O=C(NCCc1ccccc1)c1ccnc(/C=N/O)c1,0.6,0.5,-34.4*,4.9,-11.2
CN(c1ccccc1)S(=O)(=O)c1cccc(C(=O)NCCCN2CCCC2=O)c1,2.0,0.3,-14.8,1.7,-2.0
O=C(NCc1ccco1)c1ccc2c(c1)N(Cc1ccc(Cl)cc1)C(=O)c1ccccc1S2(=O)=O,3.2,0.5,-2.7,-3.7,-3.3
CCCCCSc1nnc2c(n1)OC(CC)Nc1ccc(Br)cc1-2 (configuration not stated),0.9,-0.4,-18.4,-5.9,-2.6
O=C(Cc1cccs1)Nc1nc(-c2ccc(F)c(F)c2)cs1,2.4,0.5,-8.3,0.6,-5.2
CN(C)/N=C/C=C1\CCC/C(=C\c2ccc(F)c(F)c2)C1=O,0.0,4.8,.,-5.7,-4.2
Cc1nn2c(=O)cc(COC(=O)c3ccc(NC(=O)c4cccc(Br)c4)cc3)nc2s1,0.1,-1.2,-0.4,4.5,-0.8
O=C(NCc1ccccc1)c1cccc(COc2ccc(Cl)cc2)c1,38.0*,-0.1,-0.2,0.4,-8.1
CCn1ncc(S(=O)(=O)Nc2cccnc2)c1C,2.0,0.5,-41.0*,-9.7,-10.5
O=C(COC(=O)CCC(=O)c1ccc(F)cc1)Nc1ccccc1,0.0,-0.1,7.4,-2.3,-0.9
Cc1c(-c2ccc(O)cc2)nc2nc(-c3ccccc3)c(-c3ccccc3)nn12,85.6*,14.6,6.0,-6.1,-9.6
O=C(COC(=O)c1ccncc1)Nc1cc(S(=O)(=O)N2CCOCC2)ccc1Cl,-0.5,0.7,-6.0,-2.4,-3.6
COc1cc(NC(=O)CSc2nccn2C)cc(OC)c1OC,-0.8,2.4,15.7,3.9,-0.7
CCOP(=O)(OCC)c1nc(-c2ccc(Br)cc2)oc1N1CCCCC1,4.2,-1.8,-45.0*,2.5,-9.0
NC(=O)c1c(NC(=O)c2c(F)cccc2F)sc2c1CCN(Cc1ccccc1)C2,155.1*,49.2*,12.0,5.8,-1.2
Cc1ccc(C(=O)O/N=C/c2ccc3c(c2)OCO3)cc1,5.5,1.5,-66.9*,5.9,-10.4
Cc1ccc(-n2ncc(C(=O)Nc3ccc4c(c3)OCCO4)c2C2CCN(C(=O)OC(C)(C)C)CC2)cc1,1.4,1.6,-12.0,31.3*,-4.5
COc1ccc(-c2csc(NC(=O)c3cccc(S(=O)(=O)N4CCN(C)CC4)c3)n2)cc1,19.4,0.0,-47.6*,4.2,-8.7
SMILES,D1 ag,TRHR ag,D1 antag,TRHR enhancer,D1 PAM
COCCN(C(=O)COC(=O)C1=COCCO1)c1c(N)n(Cc2ccccc2)c(=O)[nH]c1=O,2.7,0.7,-61.5*,-6.1,-13.6
CC(C)(C)C1CCc2c(sc(NC(=O)c3cccs3)c2C(N)=O)C1 (configuration not stated),3.8,-0.3,11.5,-3.7,32.8*
COc1ccc(Cl)cc1C(=O)NNC(=S)NC(=O)c1ccc(F)c(F)c1,171.0*,23.7,5.6,-12.0,-2.4
O=C(NCCc1ccccc1)c1ccc(Cl)c([N+](=O)[O-])c1,1.6,1.3,-36.4*,-3.1,-2.5
Nc1nc(-c2ccccc2)c(-c2ccccc2)s1,0.5,0.2,-6.9,1.2,0.5
COc1cccc(NC(=O)Nc2cc(-c3cn4cccnc4n3)ccc2OC)c1,-0.1,-0.4,5.0,34.1*,-2.4
COc1ccccc1OCCNC(=O)C1CCCCC1,34.2*,1.2,4.1,-6.2,-2.9
COC(=O)C(CC(=O)c1ccc(Cl)cc1)c1ccc(C(C)C)cc1 (configuration not stated),8.7,0.9,-30.0*,0.4,-4.5
CN(C)c1nc(C#N)nc(N(C)C)n1,-2.4,-0.2,-1.8,32.7*,-3.7
Cc1cccc(CSc2nc(=O)c3c(n2C)NC(=O)CC3c2cccc(O)c2)c1 (configuration not stated),1.3,-1.7,-7.7,-2.0,0.7
CCOc1ccc(/C=C/c2nc(C#N)c(NC(C)CC)o2)cc1 (configuration not stated),2.6,-1.3,-23.2,6.0,0.5
CCCCc1cc(=O)oc2cc(OCC(=O)N(CC)CC)ccc12,2.2,-2.1,12.7,0.4,-0.1
CCOCCN(C(=O)c1ccccc1Cl)c1cccc(C)c1C,-0.4,-0.1,-38.4*,17.4,-8.9
C=CCN1C=CC(=C/C=C(/C#N)C(=O)OCC)C=C1,92.7*,37.0*,-12.7,0.5,13.2
COc1ccc(CCN2CCC(CNC(=O)c3cnn(-c4ccc(C)cc4)c3C3CCN(C(=O)OC(C)(C)C)CC3)CC2)cc1,57.8*,-1.2,-29.4,13.0,-6.8
Cc1csc(NC(=O)CSc2nnc(-c3ccoc3C)o2)n1,8.8,-0.6,-6.4,0.2,-4.7
CCOC(=O)c1c(C(C)(C)C)oc2ccc(O)cc12,88.2*,-1.0,-1.5,-4.6,3.0
O=C(CSc1nnc(Cn2nnc3ccccc32)o1)N(Cc1ccc(F)cc1)c1ccccc1,2.4,0.0,-41.2*,-4.3,-2.6
COc1ccc(Nc2ncc3c(n2)CCN(Cc2sccc2C)C3)c(OC)c1,-0.8,0.2,-2.8,-0.8,0.3
Cc1ccccc1Nc1nn2c(=O)c3ccc(C(=O)NCc4ccccc4)cc3nc2s1,-0.6,0.3,11.5,-0.1,-5.3
Cc1ccc(N2N=C(C(=O)O)CCC2=O)cc1Cl,0.3,0.0,4.7,-13.6,-1.1
Cc1ccc(Nc2ccc(N3CCN(C(=O)c4cccc([N+](=O)[O-])c4)CC3)nn2)cc1,-0.2,-0.3,.,-6.7,-1.6
Cc1ccc(S(=O)(=O)N(C)CC(=O)NCCCn2ccnc2)cc1,-0.2,0.1,1.5,3.0,-2.0
